# Results published in PubChem BioAssay AID1345083 (National Center for Advancing Translational Sciences (NCATS), 2018).
# The whole screen tested about 94,000 compounds, of which about 6,200 (6.6%) were called active. Where a call stands in place of a potency, no number is given. Another 31% or so got no clear call; they are omitted. This is one part of a sample in which actives are shown more often than they occur. Calls follow the shape of the dose curve; as a rule, active = well fitted inhibition curve with a large enough effect; inconclusive = small, poorly fitted or top-dose-only effect; inactive = flat fitted curve, though single readings scatter.
# Experiment: Cytotoxic Profiling in HEK 293 Cell Line of Diverse Libraries Using Quantitative High-Throughput Screening; also: nearly all actives have a fitted effect of over 60% in size
# Settings: HEK 293 viability, ATP luminescence (CellTiter-Glo), 48-72 h; series mostly up to 115 µM
# Excerpt: Cell-based phenotypic screening is a commonly used approach to discover biological pathways, novel drug targets, chemical probes and high-quality hit-to-lead molecules. Many hits identified from high-throughput screening campaign are ruled out through a series of follow-up potency, selectivity/specificity, and cytotoxicity assays. Prioritization of molecules with little or no cytotoxicity for a more in-depth downstream evaluation influence the future direction of projects, so cytotoxicity profiling of the screening libraries at early stage is essential for increasing the likelihood of candidate success. In this study, we analyzed results from a cell-based cytotoxicity screening campaign, comprising nearly 10,000 compounds in NCATS annotated libraries, and over 100,000 compounds in a diversity library, evaluated in four normal cell lines (HEK 293, NIH 3T3, CRL-7250 and HaCat) and a cancer cell line (KB 3-1, a HeLa subline) with overall screening outcomes, hit rates, pan-activity and selectivity. For the annotated library, we also examined the primary targets and mechanistic pathways regularly associated with cell death. To our knowledge, this is the first study to use high-throughput screening to profile large libraries for cytotoxicity assessment in both normal and cancer cell lines. In summary, the results generated here constitutes a valuable resource for the scientific community and provides insight on identifying cytotoxic compounds with particular mechanisms of action, and prioritizing compounds with suitable cytotoxicity profile for further evaluation.
# HEK 293 cells were seeded into white 1536-well plates using a Multidrop Combi peristaltic dispenser (ThermoFisher, Waltham, MA) at a density of 250 cells/well in 5 uL of medium respectively. A pintool (Kalypsys) was used to transfer 23 nL of compound solution to the 1536-well assay plates. After 48 or 72 hr incubation at 37 degree Celsius, 5% CO2 and 95% humidity, 2.5 uL of CellTiter-Glo (Promega) was dispensed into each well using a dispenser (Aspect Automation, St. Paul, MN) with solenoid valves (Lee Valves, Westbrook CT). Plates were left at room temperature for 10 min before imaging the ATP-coupled luminescence using a ViewLux microplate imager (PerkinElmer, Waltham, MA).
# Potency is read from the fitted curve at half-maximal effect.
row,SMILES,Potency
1,CN(C)c1cccc(Nc2cc3c(cn2)NCCN(Cc2ccccc2)C3)c1,63.1 µM (active)
2,O=C(NCc1ccc(F)cc1)c1ccc2nnc(Cc3ccco3)n2c1,inactive
3,CC1Oc2ccc(NC(=O)c3ccc([N+](=O)[O-])cc3)cc2CN(Cc2ccccc2)C1=O (centres undefined),31.6 µM (active)
4,c1coc(-c2ccnc3nc(C4CC4)nn23)c1,inactive
5,O=C1OCCN1C1CCN(S(=O)(=O)c2ccccc2)CC1,inactive
6,CC(C)CC(=O)N1CCN(c2nnc3ccccn23)CC1,inactive
7,O=C(c1cn[nH]c1-c1ccccc1)N1CCC2(CC1)CC(O)CCO2 (centres undefined),inactive
8,Cn1cc(C#N)cc1-c1nc(COc2ccccc2)nn1CC(F)(F)F,inactive
9,COCC1CN(C2CCC2)CC12CCN(C(=O)CCc1ccccc1)CC2 (centres undefined),31.6 µM (active)
10,O=[S+]1([O-])NCC2(CCN(CC3CC3)CC2)Oc2ncccc21,inactive
11,c1ccc(-c2nc(C3CCOCC3)nn2CC2COCCO2)cc1 (centres undefined),inactive
12,Cc1nn2c(c1-c1ccccc1-c1ccccc1)N(CC1CC1)CCC2,2.82 µM (active)
13,Cc1cc(C(=O)NCC2CCCN(Cc3nnc(-c4cccnc4)o3)C2)no1 (centres undefined),inactive
14,CC1=C[C@@H](CNC(=O)C2CCCCC2)[C@H](C(C)C)C[C@H]1Cc1nc2ccc(F)cc2[nH]1,28.2 µM (active)
15,CCN1C(=O)Cc2cc(C(=O)NCc3cc(OC)ccc3OC)ccc21,inactive
16,CC(=O)N[C@@H]1[C@@H](NC(=O)Cc2cccs2)[C@H]2CCO[C@H]21,inactive
17,CCCS(=O)(=O)N1CCC(Nc2nccnc2OCC)CC1,inactive
18,c1ccc2sc(C3CCCN(Cc4cc5n(n4)CCNC5)C3)nc2c1 (centres undefined),inactive
19,Cc1ccc(CNC(=O)N2CCC3(CC2)CC(N(C2CC2)S(C)(=O)=O)CCO3)cc1 (centres undefined),inactive
20,Cc1cc(Cl)ccc1-c1ccc(CN)cc1,31.6 µM (active)
21,COc1ccc(-n2nc(C)c([C@H]3C=C[C@@H](OC(=O)Nc4cccc(F)c4)C3)c2C)cc1,20 µM (active)
22,Cc1nc(-c2ccccc2OC2CN(S(=O)(=O)c3cn(C)cn3)C2)no1,inactive
23,CN(CC1CCOC1)S(=O)(=O)c1ccccc1C(F)(F)F (centres undefined),inactive
24,O=C(NCc1ccc2c(c1)OCO2)C1CN(C2CCCCC2)C(=O)N1 (centres undefined),inactive
25,O=C1CCCCC(CNC(=O)c2ccoc2)N1 (centres undefined),inactive
26,COc1ccc(CNC(=O)C2CCCCN2Cc2ccc(-c3ccccc3OC)cc2)cc1 (centres undefined),31.6 µM (active)

row,SMILES,Potency
1,COc1ccc(CCC(=O)N2C[C@@H](Oc3ccccc3)C[C@H]2C(=O)N2CCOCC2)cc1,inactive
2,COc1cc2c(cc1OC)C(CNC(=O)c1ccc(Cl)cc1)N(C(=O)Nc1ccccc1)CC2 (centres undefined),inactive
3,CC(=O)N1CCC(Cc2ccc(C(=O)NC3CC3)cc2)CC1,inactive
4,CCn1cc(S(=O)(=O)N2CCc3nn(CC4CC4)c(=O)n3CC2)cn1,inactive
5,O=C(NCc1ccccn1)C1CCN(C(=O)c2ccc(-c3cccs3)cc2)CC1,inactive
6,CN(CCc1cn[nH]c1)c1ccc(-c2nc(-c3ccccc3F)no2)cn1,31.6 µM (active)
7,COCCS(=O)(=O)c1ncc(CN2CCCCO2)n1Cc1ccccc1,inactive
8,COc1ccc(C(=O)N2CCCC2C(=O)N2CCCC2c2nc3ccncc3[nH]2)cc1 (centres undefined),inactive
9,Cc1noc(-c2ccc(OC3CN(C(=O)C4CCOC4)C3)cc2)n1 (centres undefined),inactive
10,Cn1nccc1CN1CCc2nc(C3CC3)nc(-c3ccc(O)cc3)c2C1,inactive
11,Cc1ccccc1CNC(=O)C1CCCN(Cc2cccnc2)CCC(=O)NCC1 (centres undefined),inactive
12,Cc1ccc(Nc2ccnc(N3CCCC3C(=O)N3CCC(Cc4ccccc4)CC3)n2)cc1 (centres undefined),14.1 µM (active)
13,Cc1onc(-c2cnn(C)c2NCc2ccc(C#N)cc2)c1C(=O)N1CCN(C)CC1,inactive
14,Cc1cc(C(=O)NCC2Cn3cccc3C(=O)N2CC(C)C)n(C)n1 (centres undefined),inactive
15,COCC(=O)Nc1nc2c(s1)C[C@@H]1[C@](C)(CO)[C@H](O)CC[C@@]1(C)[C@@H]2CC(=O)NCCN1CCOCC1,inactive
16,COc1ccc(-c2cc(N3CCC(NC(=O)c4ccc(N(C)C)cc4)C3)n[nH]2)cc1 (centres undefined),70.8 µM (active)
17,COc1ccccc1CN1C(=O)COC[C@@H]1[C@H](O)c1ccc(NC(=O)c2ccc(C#N)cc2)cc1,39.8 µM (active)
18,CCc1cccc(NC(=O)Cn2c(=O)c(-c3noc(CC)n3)c3n(c2=O)CCCC3)c1,inactive
19,COc1cc(CN2CCC3(CC2)CC(O)CCO3)ccc1F (centres undefined),inactive
20,COC[C@@H]1CN(Cc2c(C)n[nH]c2C)C[C@H]1c1nc(C)no1,inactive
21,COc1cccc(NC(=O)NC[C@H]2O[C@@H](CO)[C@@H](O)[C@H]2N(C)CCN(C)C)c1,inactive
22,COc1ccc(CN2CCc3ncc(C(=O)NCCOc4ccccc4)n3CC2)cn1,inactive
23,COc1cccc(C(=O)N2CCC(N3C(=O)c4c(c(C)nn4-c4ccccc4)C3C)C2)c1 (centres undefined),35.5 µM (active)
24,CCC(C(=O)Nc1ccc2c(c1)CN(Cc1cc(F)cc(F)c1)C(=O)CO2)c1ccccc1 (centres undefined),44.7 µM (active)
25,COc1ccc(CN2CCC3(CC2)COc2ccccc2CN3)cc1,inactive
26,Cc1ccc(CNC(=O)c2ccc3c(c2)N(C)C2CCCCN2C3=O)cc1C (centres undefined),inactive

row,SMILES,Potency
1,Cc1ccc(-c2nc(C3CC(=O)N(c4ccc(Cl)cc4)C3)no2)cc1C (centres undefined),inactive
2,O=C(c1ccoc1)N1CCC(Oc2ncccc2C(=O)N2CCOCC2)C1 (centres undefined),inactive
3,COc1ccc(NC(=O)N2CCC(CC(=O)NCc3ccccc3)C2)cc1OC (centres undefined),inactive
4,COCCOC1CN(C2CCN(C(=O)C3CCOCC3)CC2)C12CCCCC2 (centres undefined),inactive
5,O=C(NCCCc1ccccc1)C1CCCN1c1nccc(Nc2ccccc2F)n1 (centres undefined),44.7 µM (active)
6,Cc1nn(-c2ccccc2)c2c1C(C(C)C)N(C1CCN(C(=O)c3ccc(Cl)nc3)CC1)C2=O (centres undefined),inactive
7,COc1ccc(CCNC(=O)C2CC(=O)N(c3n[nH]c4cccc(F)c34)C2)cc1 (centres undefined),inactive
8,CC(=O)NC[C@@H]1C=C(C)[C@H](CC(=O)N2CCCC2)C[C@H]1C(C)C,inactive
9,CC(C)CC(=O)NCC1Cn2cccc2CN1Cc1ccccc1 (centres undefined),inactive
10,O=C(NCc1cc2n(n1)CCCN(C1CCCCC1)C2)c1cccc(F)c1,inactive
11,CC(=O)N1CCN(C(=O)c2cc(-c3cccc(F)c3)nc3c2cnn3C)CC1,inactive
12,O=C(Nc1ccc(Oc2ccccc2)cc1)O[C@@H]1CO[C@H]2[C@@H]1OC[C@@H]2NS(=O)(=O)c1cccs1,39.8 µM (active)
13,O=C(O)CCNC(=O)Cn1nc2c(cc1=O)CCCCC2,inactive
14,Cc1nc(CCNS(=O)(=O)c2cccnc2)no1,inactive
15,COc1ccc(-c2nc(C(C)C)nc3c2CCN([S+](=O)([O-])c2cccc(C(F)(F)F)c2)CC3)cc1,39.8 µM (active)
16,COc1ccc(-c2cc(C[C@H]3CNCC[C@H]3CC(=O)NCCN(C)C)no2)cc1,inactive
17,Cc1ccc(N2CC(c3noc(-c4cc(Cl)ccc4F)n3)CC2=O)cc1 (centres undefined),inactive
18,CNC(=O)[C@@H]1CN(C(=O)Cn2c(=O)oc3ccccc32)C[C@H]1c1nc(C)no1,inactive
19,CCC(=O)N1CCC(CC(=O)N2CCOCC2)C1 (centres undefined),inactive
20,Cn1c(CNC(=O)Cn2nc3c(cc2=O)CCCC3)nc2ccccc21,inactive
21,CCC(C)NC(=O)C1COC2(CCN(C(=O)CC(C)(C)C)CC2)N1C(=O)c1cccc(OC)c1 (centres undefined),inactive
22,CCc1cccc(NC(=O)N2[C@@H]3CC[C@H]2CC(NC(=O)c2ccc(F)cc2)C3)c1 (some centres undefined),39.8 µM (active)
23,C[C@H]1[C@@H]2[C@H]3OC(=O)[C@@H](C)[C@@H]3CC[C@@]2(C)CC[C@@H]1NC(=O)Cc1ccccc1,100 µM (active)
24,COC(=O)N1CCN(C(=O)c2cccc(-c3ccccc3OC)c2)CC1,63.1 µM (active)
25,COc1cc(-c2ccccc2C#N)cc(OC)c1OC,inactive
26,NC(=O)[C@@H](Cc1ccccc1)NC(=O)[C@@]1(O)C[C@@H](O)[C@H](O)[C@@H](NC(=O)Nc2ccc(OC(F)(F)F)cc2)C1,inactive

row,SMILES,Potency
1,CCCNC(=O)N(C1CCOCC1)C1CCN(C(=O)c2ccc(F)c(F)c2)CC1,inactive
2,Cc1cc(C)n(Cc2cc(C(=O)N3CCSCC3)n[nH]2)n1,inactive
3,COCC(=O)N[C@@H]1CN(Cc2ccccc2OC(C)C)C[C@H]1CO,inactive
4,CN1CCN(C(=O)CC2=C3CCCCC3NC2=O)CC1 (centres undefined),inactive
5,CN1Cc2ccc(CN(C)C(=O)C3CCN(Cc4ccco4)CC3)cc2C1,inactive
6,Cc1c(C(=O)N2CCn3nc(CO)cc3C2)cnc2cc(=O)[nH]n12,inactive
7,COc1ccccc1-c1cc(C(=O)NC2CCCCC2)c2cnn(C)c2n1,inactive
8,COc1cc(NC(=O)C2Cn3cccc3C(=O)N2)cc(OC)c1 (centres undefined),inactive
9,CCOC(=O)C1(Cc2ccccc2F)CCCN(C(=O)CN2CCOC2=O)C1 (centres undefined),inactive
10,Cc1cccc(CC(=O)N2CCC(c3n[nH]c(=O)n3-c3ccccc3)CC2)c1,inactive
11,Cc1ccc(CN[C@@H]2CO[C@H](CNC(=O)N3CCOCC3)[C@H]2O)cc1,inactive
12,CN1CCCCCCN(C(=O)Nc2ccccc2)CCC1=O,inactive
13,COCCNC(=O)C(C)[C@@H]1CC[C@@]2(C)CC[C@H](NC(=O)c3ccccc3)[C@@H](C)[C@@H]2[C@H]1O (some centres undefined),inactive
14,COc1cccc(CN2Cc3nc(-c4cc(F)cc(F)c4)ccc3OCC2=O)c1,63.1 µM (active)
15,CC1CCN(c2ccc(CNC(=O)CN3CCCc4nc(C5CC5)ncc4C3=O)cc2)CC1,inactive
16,O=C(Nc1ccc(F)cc1)c1cn2cc(-c3ccc(C(F)(F)F)cc3)sc2n1,inactive
17,COc1ccc(NC(=O)c2ccc3c(c2)N(S(C)(=O)=O)CC3)cc1OC,inactive
18,c1cnc2nc(C3CCCCN3)[nH]c2c1 (centres undefined),inactive
19,CN1CCC(N2CC[C@H](c3nc4ccccc4s3)C2)CC1,31.6 µM (active)
20,COc1ccc(CC(=O)N2CCC3(CC2)CC(O)CCO3)cc1OC (centres undefined),inactive
21,CNC(=O)[C@@H]1CN(Cc2ccncc2)C[C@H]1COC,inactive
22,COc1ccccc1N1CCN(C(=O)C2CCCN(C(=O)c3ccccc3)CCC(=O)NCC2)CC1 (centres undefined),inactive
23,CN(C)C(=O)c1cc(-c2cccc(C(F)(F)F)c2)c2nncn2n1,inactive
24,Cn1cnc(S(=O)(=O)N2CCC(c3noc(-c4ccccc4)n3)C2)c1 (centres undefined),inactive
25,CCC(C)NC(=O)N1CCC(CCOC)(NS(C)(=O)=O)CC1 (centres undefined),inactive
26,C#CCN[C@@H]1C[C@@H]2c3[nH]c4ccccc4c3C[C@@H](C(=O)OC)N2[C@H](c2ccc(F)cc2)C1,31.6 µM (active)
